Results from PubChem BioAssay AID1523 (The Scripps Research Institute Molecular Screening Center, 2009).
The list shows a part of the results. Rule as the data show it: active = activation above about 12%; inactive = the rest. Non-standard residues stand in square brackets, D forms with d. Residues, ends and D or L forms follow the SMILES beside them. ξ: configuration not given here. ξM = CSCCC(N)C(=O)O

biological target: Sphingosine 1-phosphate receptor 4 (Homo sapiens) (UniProt O95977); assay: S1P4 receptor agonists, retest, confirmation, cell-based, high throughput (AID 1523); details: S1P4 agonist cell-based reporter assay; at 4.98 µM; stronger effect = higher value;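 also: 0% = vehicle and 100% = full reference agonist response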
Sequence (O95977 whole entry, looked up): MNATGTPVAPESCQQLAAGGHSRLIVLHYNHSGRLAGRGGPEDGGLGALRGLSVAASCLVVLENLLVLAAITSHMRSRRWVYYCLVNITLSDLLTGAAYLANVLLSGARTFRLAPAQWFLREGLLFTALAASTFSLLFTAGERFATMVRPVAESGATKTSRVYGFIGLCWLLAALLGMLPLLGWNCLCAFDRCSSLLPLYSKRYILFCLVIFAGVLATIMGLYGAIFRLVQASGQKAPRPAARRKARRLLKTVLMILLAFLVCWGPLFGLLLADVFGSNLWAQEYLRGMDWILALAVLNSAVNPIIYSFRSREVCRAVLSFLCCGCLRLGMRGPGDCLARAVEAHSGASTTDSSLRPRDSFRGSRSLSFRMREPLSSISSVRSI

activation, inactive:
CSc1sc(C(=O)NNC(=O)c2ccc(Cl)cc2)c2c1C=CCC2 -2.13%
COC(=O)[C@@H]1CC[C@H](C)[C@@H](c2ccc(C)cc2)N1C(=O)c1ccc(/C=N/O[C@H](C)c2cn([C@@H]3COC[C@H]3O)nn2)cc1 -1.25%
CCC(C)NC(=O)C1c2ccccc2Oc2ccccc21 (centres undefined) 0.12%
Cc1cc(C)c(C#N)c(SCC(=O)NN2CC(=O)N(c3ccccc3F)CC2=O)n1 -0.87%
O=C(COC(=O)c1cc([N+](=O)[O-])ccc1NCc1ccccc1)NC1CCCCC1 -2.43%
COc1ccccc1CNC(=O)CNC(=O)c1cn(-c2ccccc2OC)c(=O)c2ccccc12 -1.82%
O=C(COC(=O)Cc1ccc(F)cc1)Nc1cc(S(=O)(=O)N2CCOCC2)ccc1N1CCCC1 -0.73%
CC(Oc1ccc(Br)cc1Br)C(=O)NC1CCCC1 (centres undefined) -1.69%
Cc1noc(C)c1COC(=O)COc1ccc(-c2ccccc2)cc1 -2.48%
Cc1cc(NC(=O)c2cc(-c3cccs3)on2)nn1Cc1ccc(Cl)cc1 -0.63%
CCC(=O)/C(=C(/O)c1ccccc1)c1nc2ccccc2[nH]1 -1.45%
COC(=O)CNC(=O)C(CCSC)NC(C)=O (centres undefined) (Ac-[ξM]-Gly-OMe) -1.87%
COc1ccc(C2CC(c3cccs3)=NN2c2ccc(F)cc2)cc1OC (centres undefined) 10.7%
Cc1ccc(NC(=O)Nc2ccccc2)c(Br)c1 -1.05%
